Compound activity from PubChem.
BoNT-F LC inh = BoNT/F light chain protease inhibitors, primary screen, biochemical, flow cytometry, MLPCN library; Botulinum neurotoxin type F light chain protease (Clostridium botulinum); Multiplex microsphere protease cleavage assay; inhibition, % at 10 µM; 360,000 compounds, 0.22% hits; AID 588497, 2011; in the data active means inhibition above about 35%, passing the limit was not always enough; inconclusive means no clear call, values can overlap the other calls
MazF activator = activators of E. coli MazEF toxin-antitoxin RNase, primary screen, biochemical, fluorescence, uHTS; Endoribonuclease toxin MazF (Escherichia coli (strain K12)), P0AE70; FAM/BHQ RNA-DNA oligo cleavage fluorescence, 5 h; activation, % at 20 µM; 350,000 compounds, 0.32% hits; AID 504720, 2011; in the data active means activation above about 50%
Target sequence (P0AE70 whole entry, looked up): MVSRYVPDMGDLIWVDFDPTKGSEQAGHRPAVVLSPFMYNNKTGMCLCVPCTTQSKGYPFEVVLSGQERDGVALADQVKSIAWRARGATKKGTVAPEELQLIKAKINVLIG
BoNT-A LC inh2 = BoNT/A light chain protease inhibitors, primary screen, biochemical, flow cytometry, MLPCN library; 360,000 compounds, 0.17% hits; Botulinum neurotoxin type A light chain protease (Clostridium botulinum A str. ATCC 3502); multiplex microsphere protease substrate cleavage; inhibition, % at 10 µM
PfHsp40 yeast = rescue of yeast from PfHsp40 toxicity, primary screen, S. cerevisiae, ATP luminescence. S. cerevisiae expressing PfHsp40, growth rescue. growth rescue, % at 12.5 µM. 340,000 compounds, 0.68% hits; in the data active means growth rescue above about 28%, passing the limit was not always enough; inconclusive means no clear call, values can overlap the other calls;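 further: yeast W303a lacking pdr1 and pdr3 grown in galactose medium; growth measured after three days at 30 °C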
Autofluor counter = flagged as autofluorescent in microsphere protease counterscreen | fluorescence intensity (no concentration beside the values) | compound autofluorescence counterscreen, microsphere flow cytometry; hits give high values | 360,000 compounds, 3.1% hits; in the data active means fluorescence intensity above about 16000; inconclusive means no clear call, values can overlap the other calls
Anthrax LF inh2 = Bacillus anthracis LF protease inhibitors, primary screen, biochemical, multiplex microsphere, MLPCN library. Lethal factor (Bacillus anthracis), P15917. multiplex microsphere protease cleavage assay. inhibition, % at 10 µM. 360,000 compounds, 0.12% hits. AID 588501, 2011
Numbers stand for hits. The list is not random: actives were taken first. Their share in the collection is about 4.3%. Unless noted, no stated cut-off is given here; in the data, active means inhibition above about 30%; inconclusive means no clear call, values can overlap the other calls; inactive means below that.

For CNC(=O)c1nnsc1S(=O)c1ccc(Cl)cc1 (stereo unspecified) the results were BoNT-F LC inh inactive, MazF activator inactive, BoNT-A LC inh2 inactive, PfHsp40 yeast 78.7, Autofluor counter inactive and Anthrax LF inh2 inactive.
For CC(=O)NCCc1c[nH]c2ccc(OCC(O)CNC(C)(C)C)cc12 (stereo unspecified) the results were BoNT-F LC inh inconclusive, MazF activator inactive, BoNT-A LC inh2 inactive, PfHsp40 yeast inactive, Autofluor counter inactive and Anthrax LF inh2 inactive.
For Nc1cc(=O)[nH]c(SCC(=O)Nc2ccc(N3CCOCC3)cc2)n1 the results were BoNT-F LC inh inactive, MazF activator inactive, BoNT-A LC inh2 inactive, PfHsp40 yeast inactive, Autofluor counter inactive and Anthrax LF inh2 inactive.
CCCCCCCNC(=O)C1(CC2CC(c3ccc(Cl)cc3)=NO2)CCN(C(=O)c2cc(OCC)c(OCC)c(OCC)c2)CC1 (stereo unspecified) was read as BoNT-F LC inh inactive, MazF activator inactive, BoNT-A LC inh2 inactive, PfHsp40 yeast inconclusive, Autofluor counter inactive and Anthrax LF inh2 inactive.
`Cc1occc1-c1nc(-c2ccncc2)no1` gave BoNT-F LC inh inactive, MazF activator inactive, BoNT-A LC inh2 inactive, PfHsp40 yeast inactive, Autofluor counter 21018 and Anthrax LF inh2 inactive.
For CC1(C)CC(CC(=O)O)(c2ccc(F)cc2)CCO1 (stereo unspecified) the results were BoNT-F LC inh inactive, MazF activator inactive, BoNT-A LC inh2 inactive, PfHsp40 yeast inactive, Autofluor counter inactive and Anthrax LF inh2 inactive.
Cc1ccc2nc(N3CCN(C(=O)c4ccc(F)cc4)CC3)c(C#N)cc2c1 was read as BoNT-F LC inh inactive, MazF activator inactive, BoNT-A LC inh2 inactive, PfHsp40 yeast inactive, Autofluor counter inactive and Anthrax LF inh2 inactive.
`CCN1CCN(C(c2cc3cccc(C)c3[nH]c2=O)c2nnnn2Cc2ccccc2)CC1` (stereo unspecified) gave BoNT-F LC inh inactive, MazF activator inactive, BoNT-A LC inh2 inactive, PfHsp40 yeast inactive, Autofluor counter inactive and Anthrax LF inh2 inactive.
`Cc1cccc(NS(=O)(=O)c2ccc(Br)s2)n1` gave BoNT-F LC inh inactive, MazF activator inactive, BoNT-A LC inh2 inactive, PfHsp40 yeast inactive, Autofluor counter 19822 and Anthrax LF inh2 inactive.
CCCN(CCC)S(=O)(=O)c1ccc(C(=O)OCCN2C(=O)c3cccc4c(N5CCOCC5)ccc(c34)C2=O)cc1 was read as BoNT-F LC inh inactive, MazF activator inactive, BoNT-A LC inh2 37, PfHsp40 yeast inactive, Autofluor counter inactive and Anthrax LF inh2 37.
CCCCCCCCOc1ccc(C(=O)O)cc1 was read as BoNT-F LC inh inactive, MazF activator inactive, BoNT-A LC inh2 inactive, PfHsp40 yeast inactive, Autofluor counter inactive and Anthrax LF inh2 inactive.
O=C(NCc1nnc(SCC(=O)N2CCCC2)o1)c1cccc(C(F)(F)F)c1 was read as BoNT-F LC inh inactive, MazF activator inactive, BoNT-A LC inh2 inactive, PfHsp40 yeast inactive, Autofluor counter inactive and Anthrax LF inh2 inactive.
For CC(=O)c1ccc(-c2ccc(C(=O)N3CCCc4ccccc43)o2)cc1 the results were BoNT-F LC inh inactive, MazF activator inactive, BoNT-A LC inh2 inactive, PfHsp40 yeast inactive, Autofluor counter inactive and Anthrax LF inh2 inactive.
`CC(C)CNC(=S)NNC(=O)c1ccco1` gave BoNT-F LC inh inactive, MazF activator inactive, BoNT-A LC inh2 inactive, PfHsp40 yeast inactive, Autofluor counter 22008 and Anthrax LF inh2 inactive.
COC(=O)c1cc(-c2ccccc2)sc1NC(=O)CN1C(=O)c2ccccc2C1=O was read as BoNT-F LC inh inactive, MazF activator inactive, BoNT-A LC inh2 inconclusive, PfHsp40 yeast inactive, Autofluor counter 23511 and Anthrax LF inh2 inactive.
`Cc1c(OCc2nn[nH]n2)ccc2c3c(c(=O)oc12)CCCC3` gave BoNT-F LC inh inactive, MazF activator inactive, BoNT-A LC inh2 inactive, PfHsp40 yeast inactive, Autofluor counter 22827 and Anthrax LF inh2 inactive.
CC(=O)N1CCN(Cc2ccc(Br)s2)CC1 was read as BoNT-F LC inh inactive, MazF activator inactive, BoNT-A LC inh2 inactive, PfHsp40 yeast inactive, Autofluor counter 22754 and Anthrax LF inh2 inactive.
